Consider 13 compounds from PubChem BioAssay (NCI).

Compounds without any hit were thinned out: in the full panel of roughly 83,000, 20% have a hit.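 Activity criterion: percent growth below 10, measured after cells in 96-well plates were exposed to a single compound concentration for 48 hours.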 Unmarked numbers belong to inactive results. Calls of active or inactive are those of the source.

Holding throughout (assay): NCI-60 one-dose screen, 48 h (100 = growth as untreated, 0 = no growth, -100 = all killed)
What all share (conditions): 10 µM unless noted

The test system of experiment [1] is NCI-H23 lung.
The test system of experiment [2] is NCI-H226 lung.
The test system of experiment [3] is NCI-H322M lung.
The subject of experiment [4] is HOP-62 NSCLC.
Experiment [5] deals with NCI-H460 lung.
Experiment [6] deals with HOP-92 NSCLC.
For experiment [7], the system named is NCI-H522 lung.
Experiment [8] concerns A549/ATCC NSCLC.
Experiment [9] concerns 786-0 renal.
The subject of experiment [10] is COLO 205 colon.
Experiment [11] has as its system DU-145 prostate.
Experiment [12] deals with K-562 leukemia.
In experiment [13] the test system is MALME-3M melanoma.
The subject of experiment [14] is MDA-MB-231 breast.
Experiment [15] relates to RXF 393 renal.
The subject of experiment [16] is SF-268 CNS.
Experiment [17] relates to SF-295 CNS.
Experiment [18] has as its system SF-539 CNS.
The subject of experiment [19] is UACC-257 melanoma.
Experiment [20] relates to M14 melanoma.

Turning to `COc1cc(/C=C/C(=O)c2cc(OC)c(OC)c(OC)c2)ccc1Oc1nc2c(c(=O)n(C)c(=O)n2C)n1C`, the growth in experiment [1] is -51.1% (active); in experiment [2], -35.4% (active); in experiment [3], 0% (active); in experiment [4], -40.8% (active); in experiment [5], -5.25% (active); in experiment [6] it was 3.39% (active). The growth in [7] was -68.7% (active); in experiment [8] it was -13.2% (active); in experiment [9] it was -87.4% (active); in [10], -77% (active); in [11], 7.64% (active); in experiment [12] it was 10.2%. The growth in experiment [13] was -26.8% (active); in [14], 9.39% (active); in experiment [15] it was -89.4% (active); in [16], 11.9%; in experiment [17], -10.1% (active); in experiment [18], -24.9% (active). The figures for the growth in experiment [19] and in experiment [20] were 40.8% and -28.5% (active), respectively.
With `CCOC(=O)c1cnn(CC(C)O)c1NC(=O)NCc1ccccc1C(F)(F)F` (stereo not given), the growth was 98.8% in [1]; 104% in experiment [2]; 97.5% in [3]; 102% in experiment [4]; 109% in experiment [5]; 84.5% in experiment [6]. In addition, the growth in [7] is 60.8%; in experiment [8], 82.1%; in [9], 93.8%; in [10], 112%; in [11], 105%; in experiment [12], 86.3%. In addition, the growth is 101% in [13]; 105% in experiment [14]; 111% in experiment [15]; 101% in experiment [16]; 92.6% in experiment [17]; 98.3% in experiment [18]. Moreover, the growth is 89.7% in experiment [19] and 88.6% in [20].
As to `Fc1ccc(/C=C/[C@@H]2C[C@@H](F)CCO2)cc1`, the growth in [1] was 104%; in experiment [2], 101%; in [3], 82.1%; in [4], 105%; in experiment [5], 99.7%; in [6], 73.6%. Besides, the growth in experiment [7] is 91%; in experiment [8] it was 106%; in experiment [9], 94.4%; in [10], 102%; in [11] it was 113%; in experiment [12], 64.2%. For the same compound, the growth in experiment [13] was 99.7%; in experiment [14] it was 98.2%; in experiment [15], 96.4%; in experiment [16] it was 104%; in [17] it was 94.8%; in [18], 103%. For the same compound, the growth in experiment [19] is 93.9%; in [20], 85.5%.
With `COc1ccc(Oc2ccc(/C=C/C(=O)c3cc4ccccc4oc3=O)cc2)cc1`, the growth in experiment [1] is 81%; in [2] it was 92.2%; in experiment [3], 84.5%; in [4], 85.6%; in experiment [5], 102%; in experiment [6], 58.2%. In addition, the growth in [7] was 65.1%; in experiment [8] it was 95.2%; in experiment [9], 108%; in [10] it was 120%; in experiment [11] it was 101%; in experiment [12], 78.7%. For the same compound, the growth is 94.2% in [13]; 76% in experiment [14]; 100% in experiment [15]; 80.9% in experiment [16]; 104% in [17]; 92.5% in experiment [18]. Besides, the growth in experiment [19] was 93.3%; in experiment [20] it was 90.5%.
`Cc1c(C(C)(C)O)cn2ncnc(Oc3ccc(NC(=O)Nc4ccc(Cl)c(C(F)(F)F)c4)c(F)c3)c12`: the growth in experiment [1] is 30.6%; in experiment [2], 62.6%; in [3], 92.1%; in [4], 101%; in experiment [5], 25.9%; in experiment [6], 36.4%. Further, the growth is 39.9% in experiment [7]; 41.2% in experiment [8]; 64.8% in experiment [9]; 72.8% in [10]; 80.6% in [11]; 25.4% in experiment [12]. In addition, the growth in experiment [13] is 91.4%; in experiment [14], 73.3%; in experiment [15], 72.4%; in experiment [16] it was 63.6%; in [17], 36.4%; in experiment [18], 41%. Further, the growth in [19] is 80%; in experiment [20] it was 55.1%.
`CNC(=O)Nc1ccc(-c2ccc3ncnc(Nc4cccc(Cl)c4)c3c2)cc1`: the growth is 62.9% in [1]; 68.4% in [2]; 7.46% (active) in [3]; 71.4% in experiment [4]; 77.4% in experiment [5]; 37.8% in experiment [6]. Besides, the growth in experiment [7] was -1.3% (active); in experiment [8] it was 41.8%; in [9], 71.4%; in [10], 66.3%; in experiment [11], 44.8%; in experiment [12], 60.3%. For the same compound, the growth was 53.5% in [13]; 65.7% in experiment [14]; 50.4% in [15]; 52.2% in experiment [16]; 59.9% in [17]; 74.3% in experiment [18]. The growth was 65.7% in experiment [19] and 63.2% in experiment [20].
As to `CCCCC#Cc1c(I)n(C2OC(CO[Si](C)(C)C(C)(C)C)C3OC(C)(C)OC32)c(=O)n(C(=O)c2ccccc2)c1=O` (stereo not given), the growth in [1] was 51.9%; in experiment [2], 67.7%; in experiment [3] it was 110%; in experiment [4], 94.8%; in [5], 68.5%; in [6] it was -37.6% (active). In addition, the growth in [7] is 71%; in [8], 67.7%; in [9] it was 64.1%; in experiment [10], -46.9% (active); in experiment [11], 74.7%; in experiment [12], 6.35% (active). The growth in [13] was 1.91% (active); in experiment [14] it was 10.1%; in experiment [15] it was -56.8% (active); in [16], 36.8%; in experiment [17], 74%; in experiment [18], 3.54% (active). Also, the growth in experiment [19] was 77.6%; in experiment [20], 78.6%.
As for `O=C(c1cccc(N2CCOCC2)n1)c1c[nH]c2ccccc12`, the growth in experiment [1] was 92.7%; in [2], 82.8%; in experiment [3], 97%; in experiment [4], 87.6%; in experiment [5] it was 86.7%; in experiment [6] it was 92.8%. Moreover, the growth in experiment [7] is 88.3%; in [8], 95.3%; in [9], 98.7%; in experiment [10], 107%; in experiment [11], 99.8%; in [12], 103%. The growth is 95.1% in [13]; 80.2% in experiment [14]; 99% in experiment [15]; 94.1% in experiment [16]; 100% in [17]; 88.9% in experiment [18]. Further, the growth in experiment [19] was 87.7%; in experiment [20] it was 94.8%.
As to `Nc1cccc(-c2ccc(COc3ccc(CC4SC(=O)NC4=O)cc3)cc2)c1` (stereo not given), the growth is 70.5% in experiment [1]; 94.1% in experiment [2]; 89.6% in [3]; 48.4% in experiment [4]; 43.8% in [5]; 42.3% in experiment [6]. For the same compound, the growth was 29.7% in [7]; 44.8% in experiment [8]; 77.9% in [9]; 101% in [10]; 83.2% in [11]; 21.6% in experiment [12]. The growth was 42.5% in experiment [13]; 73.4% in experiment [14]; 77.7% in experiment [15]; 70.6% in experiment [16]; 63.8% in experiment [17]; 64.3% in [18]. The growth in [19] is 71%; in experiment [20] it was 36.5%.
`C=C(C)[C@@H]1CC[C@]2(C(=O)Nc3ccccn3)CC[C@]3(C)[C@H](CC[C@@H]4[C@@]5(C)CCCNC(C)(C)[C@@H]5CC[C@]43C)[C@@H]12`: the growth in experiment [1] was 19.5%; in experiment [2] it was 43.3%; in experiment [3], 65.5%; in [4] it was 30.4%; in experiment [5] it was -40.3% (active); in [6], 41.8%. Also, the growth in experiment [7] is 12.6%; in experiment [8] it was 23.1%; in experiment [9], 33.9%; in [10], -62.2% (active); in experiment [11], 34.8%; in experiment [12] it was -1.45% (active). Moreover, the growth is -2.67% (active) in experiment [13]; 49.9% in experiment [14]; 51.3% in [15]; 39.8% in experiment [16]; 44.4% in experiment [17]; 34.1% in experiment [18]. Further, the growth is 9.84% (active) in experiment [19] and 26.6% in [20].
Consider `O=c1cc(CP(=O)(O)O)c2cc(O)c(-c3ccccc3)cc2o1`, for which the growth is 101% in [1]; 101% in [2]; 101% in experiment [3]; 103% in [4]; 104% in [5]; 95.7% in [6]. The growth in experiment [7] was 94.7%; in [8], 106%; in [9] it was 104%; in [10], 108%; in experiment [11] it was 105%; in [12], 105%. Moreover, the growth in experiment [13] was 103%; in [14], 111%; in experiment [15], 105%; in experiment [16], 99%; in experiment [17], 101%; in [18] it was 104%. The growth was 101% in [19] and 97.6% in experiment [20].
Regarding `C=CCn1cc(-c2nc3ccccc3s2)c2cc(-c3ccc4c5c(cccc35)C(=O)N(CCO)C4=O)ccc21`, the growth is 99.7% in experiment [1]; 90.3% in experiment [2]; 98.8% in [3]; 90.6% in [4]; 98.1% in experiment [5]; 78.7% in experiment [6]. For the same compound, the growth in experiment [7] was 88.7%; in experiment [8], 95%; in experiment [9] it was 97.6%; in experiment [10] it was 116%; in experiment [11], 107%; in [12] it was 90.8%. Besides, the growth in experiment [13] is 119%; in experiment [14], 85.2%; in [15] it was 100%; in [16], 90.5%; in [17], 91.2%; in experiment [18], 104%. For the same compound, the values for the growth in experiment [19] and in [20] were 107% and 106%, respectively.
In the case of `Nc1nc(N(Cc2ccccc2)c2ccccc2)c2cn[nH]c2n1`, the growth is 81.7% in experiment [1]; 98.3% in [2]; 94.2% in experiment [3]; 70% in [4]; 75.8% in experiment [5]; 62.1% in experiment [6]. Further, the growth in experiment [7] is 90.1%; in [8], 71.4%; in experiment [9] it was 72.3%; in experiment [10], 58.8%; in experiment [11] it was 88.2%; in experiment [12], 23.9%. In addition, the growth in experiment [13] was 62.8%; in [14], 62.1%; in experiment [15], 67.6%; in experiment [16], 73.8%; in experiment [17] it was 51.5%; in experiment [18] it was 68.8%. Also, the figures for the growth in experiment [19] and in [20] were 99.7% and 33.5%, respectively.
